Measured values taken from PubChem BioAssay (NCATS).
Values joined by “and” are separate entries in the source; they are usually repeats but may differ in a detail not shown here. Equal entries are not always repeated. Results filed as inconclusive are left out. Active and inactive are the calls of the source. Calls follow the shape of the dose curve; as a rule, active = well fitted curve in the direction sought with a large enough effect; inconclusive = small, poorly fitted or top-dose-only effect, or another doubt; inactive = no such curve, though single readings can be large; an effect the other way counts as inactive or inconclusive.

Tests used:
[1] = qHTS of pediatric cancer cell lines to identify multiple opportunities for drug repurposing: Primary screen for DAOY cells (AID 1347090); conditions: DAOY medulloblastoma viability, CellTiter-Glo luminescence, 48 h; series mostly up to 46 µM; also: nearly all actives have a fitted effect of over 55% in size; also: potency is read from the fitted curve at half-maximal effect
Method in brief: (§1)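 Viability measured as metabolically active cells via CellTiter-Glo luminescence following 48 hours of compound exposure, 11-point dilutions in confirmatory testing. 500-1,000 cells/well plated 5 hours before dosing; controls were DMSO and 2.3 µM bortezomib.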

[2] = qHTS of pediatric cancer cell lines to identify multiple opportunities for drug repurposing: Primary screen for SJ-GBM2 cells (AID 1347091); conditions: SJ-GBM2 viability, CellTiter-Glo luminescence, 48 h; series mostly up to 46 µM; also: potency is read from the fitted curve at half-maximal effect
Method in brief: as §1

[3] = qHTS of pediatric cancer cell lines to identify multiple opportunities for drug repurposing: Primary screen for A673 cells (AID 1347092); conditions: A673 Ewing sarcoma viability, CellTiter-Glo ATP luminescence, 48 h; series mostly up to 46 µM; also: nearly all actives have a fitted effect of over 45% in size; also: potency is read from the fitted curve at half-maximal effect
Method in brief: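 A673 cells (500-1,000 cells/well) were treated 48 hours at 37 degrees C with compounds at 11-point (0.78 nM to 46 µM) or 8-point (0.59 nM to 46 µM) dilutions. Viability read by CellTiter-Glo luminescence; concentration-response curves fitted.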

[4] = qHTS of pediatric cancer cell lines to identify multiple opportunities for drug repurposing: Primary screen for BT-37 cells (AID 1347094); conditions: BT-37 viability, CellTiter-Glo luminescence, 48 h; series mostly up to 57.3 µM; also: potency is read from the fitted curve at half-maximal effect
Method in brief: (§2)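 Viability was measured as metabolically active cells after 48 hours of treatment, read by CellTiter-Glo luminescence. Compounds were tested at multiple final concentrations, giving concentration-response curves.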

[5] = qHTS of pediatric cancer cell lines to identify multiple opportunities for drug repurposing: Primary screen for U-2 OS cells (AID 1347096); conditions: U-2 OS viability, CellTiter-Glo luminescence, 48 h; series mostly up to 46 µM; also: nearly all actives have a fitted effect of over 50% in size
Method in brief: (§3)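 Viability after 48 h compound treatment at 37C, 500-1,000 cells/well, read as ATP luminescence with CellTiter-Glo. Primary screens used 11-point (MIPE, 0.78 nM-46 µM) or 8-point (NPC, 0.59 nM-46 µM) final concentrations; follow-up screens used 11-point dilutions.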

[6] = qHTS of pediatric cancer cell lines to identify multiple opportunities for drug repurposing: Primary screen for Saos-2 cells (AID 1347097); conditions: Saos-2 viability, CellTiter-Glo ATP luminescence, 48 h; series mostly up to 46 µM; also: nearly all actives have a fitted effect of over 40% in size; also: potency is read from the fitted curve at half-maximal effect
Method in brief: as §2

[7] = qHTS of pediatric cancer cell lines to identify multiple opportunities for drug repurposing: Primary screen for SK-N-SH cells (AID 1347098); conditions: SK-N-SH viability, CellTiter-Glo luminescence, 48 h; series mostly up to 57 µM; also: nearly all actives have a fitted effect of over 65% in size; also: potency is read from the fitted curve at half-maximal effect
Method in brief: (§4)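 Cells (500-1,000/well) rested 5 h, then received compounds for 48 h; metabolically active cells were measured by CellTiter-Glo luminescence. Final concentrations spanned up to 46 µM (MIPE, 11-point) or 0.59 nM-46 µM (NPC, 8-point) in primary screens, 11-point in follow-ups.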

[8] = qHTS of pediatric cancer cell lines to identify multiple opportunities for drug repurposing: Primary screen for NB1643 cells (AID 1347099); conditions: NB1643 neuroblastoma viability, CellTiter-Glo luminescence, 48 h; series mostly up to 46 µM; also: nearly all actives have a fitted effect of over 50% in size; also: potency is read from the fitted curve at half-maximal effect
Method in brief: as §2

[9] = qHTS of pediatric cancer cell lines to identify multiple opportunities for drug repurposing: Primary screen for LAN-5 cells (AID 1347100); conditions: LAN-5 neuroblastoma viability, CellTiter-Glo luminescence, 48 h; series mostly up to 46 µM; also: potency is read from the fitted curve at half-maximal effect
Method in brief: as §3

[10] = qHTS of pediatric cancer cell lines to identify multiple opportunities for drug repurposing: Primary screen for BT-12 cells (AID 1347101); conditions: BT-12 viability, CellTiter-Glo luminescence, 48 h; series mostly up to 57.3 µM; also: nearly all actives have a fitted effect of over 25% in size; also: potency is read from the fitted curve at half-maximal effect
Method in brief: as §4

[11] = qHTS of pediatric cancer cell lines to identify multiple opportunities for drug repurposing: Primary screen for Rh18 cells (AID 1347102); conditions: Rh18 rhabdomyosarcoma viability, CellTiter-Glo luminescence, 48 h; series mostly up to 46 µM; also: nearly all actives have a fitted effect of over 65% in size; also: potency is read from the fitted curve at half-maximal effect
Method in brief: as §3

[12] = qHTS of pediatric cancer cell lines to identify multiple opportunities for drug repurposing: Primary screen for OHS-50 cells (AID 1347103); conditions: OHS-50 osteosarcoma viability, CellTiter-Glo luminescence, 48 h; series mostly up to 57.3 µM; also: nearly all actives have a fitted effect of over 40% in size; also: potency is read from the fitted curve at half-maximal effect
Method in brief: as §4

[13] = qHTS of pediatric cancer cell lines to identify multiple opportunities for drug repurposing: Primary screen for RD cells (AID 1347104); conditions: RD rhabdomyosarcoma viability, CellTiter-Glo luminescence, 48 h; series mostly up to 46 µM; also: nearly all actives have a fitted effect of over 55% in size; also: potency is read from the fitted curve at half-maximal effect
Method in brief: as §2

[14] = qHTS of pediatric cancer cell lines to identify multiple opportunities for drug repurposing: Primary screen for SK-N-MC cells (AID 1347093); conditions: SK-N-MC viability, CellTiter-Glo luminescence, 48 h; series mostly up to 46 µM; also: potency is read from the fitted curve at half-maximal effect
Method in brief: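 Metabolically active cells were quantified by ATP-dependent luminescence (CellTiter-Glo, 15 min at room temperature) following 48 h treatment. Cells had been plated at 500-1,000 per well and settled for 5 h beforehand.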

[15] = qHTS of pediatric cancer cell lines to identify multiple opportunities for drug repurposing: Primary screen for NB-EBc1 cells (AID 1347095); conditions: NB-EBc1 neuroblastoma viability, CellTiter-Glo luminescence, 48 h; series mostly up to 46 µM; also: potency is read from the fitted curve at half-maximal effect
Method in brief: as §2

Measured: Potency

CC(=O)CC(c1ccccc1)c1c(O)c2ccccc2oc1=O (configuration not stated)
not listed: [14] | [15]
inactive: all other assays above

CC(N)C12CC3CC(CC(C3)C1)C2 (configuration not stated)
not listed: [6] | [13]
inactive: all other assays above

O=C(O)c1ccc(-n2nc(-c3ccccc3O)nc2-c2ccccc2O)cc1
active: [2] 20.9 µM | [4] 24.6 µM
inactive: [9] | [11]

NC(=O)N1c2ccccc2CC(=O)c2ccccc21
not listed: [4] | [15]
inactive: all other assays above

Cc1onc(-c2ccccc2Cl)c1C(=O)N[C@@H]1C(=O)N2[C@@H]1SC(C)(C)[C@@H]2C(=O)O
not listed: [6] | [13]
inactive: all other assays above

O=S(=O)(c1cccc2cnccc12)N1CCCNCC1
active: [3] 18.7 µM
not listed: [6] | [7] | [12] | [15]
inactive: all other assays above

CC(C)Cn1cnc2c(N)nc3ccccc3c21
active: [14] 16.6 µM
inactive: [1] | [5] | [11]

Nc1nc(F)nc2c1ncn2[C@@H]1O[C@H](CO)[C@@H](O)[C@@H]1O
active: [1] 1.48 µM | [2] 0.935 µM | [3] 0.743 µM | [14] 33.5 nM and 332 nM | [4] 0.863 µM | [15] 841 nM and 1.05 µM | [8] 372 nM | [9] 11.9 µM and 469 nM | [10] 1.53 µM | [12] 55 nM and 485 nM | [13] 833 nM

CCC(C)(C)c1ccc(CC(C)CN2C[C@@H](C)O[C@@H](C)C2)cc1 (some centres not stated)
not listed: [3] | [6] | [12] | [14]
inactive: all other assays above

NC1(c2ccc(-c3nc4ccn5c(=O)[nH]nc5c4cc3-c3ccccc3)cc2)CCC1
inactive: [5]
active: [1] 18.7 µM | [2] 5.26 µM and 13.3 µM | [3] 14.8 µM and 21.1 µM | [14] 332 nM and 266 nM | [6] 10.5 µM | [7] 19.2 µM and 17.2 µM | [9] 3.72 µM | [10] 21.7 µM and 24.6 µM | [11] 16.8 µM

COc1cccc(N(C)C(=S)Oc2ccc3c(c2)CCCC3)n1
active: [12] 24.3 µM
not listed: [4] | [10] | [14]
inactive: all other assays above

Oc1c(Cl)cc(Cl)c2cccnc12
active: [1] 4.22 µM and 9.35 µM | [2] 8.41 µM and 11.8 µM | [3] 2.66 µM and 9.35 µM | [14] 4.73 µM and 9.35 µM | [4] 24.6 µM and 27.3 µM | [15] 2.99 µM and 7.43 µM | [6] 16.6 µM | [7] 3.86 µM and 30.4 µM | [8] 2.66 µM and 6.62 µM | [9] 5.96 µM and 18.7 µM | [10] 27.6 µM and 30.6 µM | [12] 12.3 µM and 27.3 µM | [13] 5.31 µM and 26.4 µM

CCC(=O)O[C@]1(C(=O)SCF)[C@H](C)C[C@H]2[C@@H]3C[C@H](F)C4=CC(=O)C=C[C@]4(C)[C@@]3(F)[C@@H](O)C[C@@]21C
not listed: [3] | [6] | [7] | [12]
inactive: all other assays above

Cc1ncc([N+](=O)[O-])n1CCO
not listed: [4] | [12]
inactive: all other assays above

CN(C)c1ccc(C(=C2C=CC(=[N+](C)C)C=C2)c2ccc(N(C)C)cc2)cc1
active: [1] 2.66 µM and 1.48 µM | [2] 1.33 µM and 372 nM | [3] 1.06 µM and 93.5 nM | [14] 1.06 µM | [7] 1.09 µM and 2.41 µM | [8] 3.35 µM and 7.43 µM | [9] 1.68 µM and 526 nM | [10] 1.38 µM and 611 nM | [11] 750 nM and 332 nM | [12] 978 nM and 217 nM

CCCCCCNC(=O)n1cc(F)c(=O)[nH]c1=O
active: [14] 16.6 µM | [15] 2.99 µM and 4.18 µM | [8] 5900 nM | [9] 7.5 µM and 9.35 µM
inactive: [1] | [2] | [5] | [6] | [11] | [12]

CC(C)(C)NC(=O)[C@H]1CC[C@H]2[C@@H]3CC[C@H]4NC(=O)C=C[C@]4(C)[C@H]3CC[C@]12C
inactive: [5] | [11]
active: [2] 14.8 µM | [12] 12.2 µM

CCn1cc(C(=O)O)c(=O)c2cc(F)c(N3CCNCC3)nc21
not listed: [4]
inactive: all other assays above

CC(C)(C)C(=O)OCOP(=O)(COCCn1cnc2c(N)ncnc21)OCOC(=O)C(C)(C)C
inactive: [5] | [11]
active: [3] 2.11 µM and 743 nM | [14] 188 nM and 1 nM | [15] 2.99 µM and 662 nM | [6] 26.6 µM and 23.5 µM | [7] 15.4 µM and 27.1 µM | [8] 11.9 µM and 18.7 µM | [9] 16.6 µM | [10] 11 µM and 17.2 µM | [13] 23500 nM

CNNCc1ccc(C(=O)NC(C)C)cc1
not listed: [13] | [15]
inactive: all other assays above

C[C@@H](CN1CC(=O)NC(=O)C1)N1CC(=O)NC(=O)C1
inactive: [1] | [2] | [5] | [7] | [10] | [11] | [12]
active: [14] 23.7 µM and 7.43 µM | [15] 3.72 µM | [9] 4.18 µM

O=P(O)(O)C(O)(Cc1cccnc1)P(=O)(O)O
not listed: [4]
inactive: all other assays above

CC(C(=O)O)c1ccc2c(c1)CC(=O)c1ccccc1S2 (configuration not stated)
inactive: [2] | [15] | [5] | [6] | [9] | [11]

Cn1c(=O)c2c(ncn2CC(O)CO)n(C)c1=O (configuration not stated)
not listed: [4] | [13] | [15]
inactive: all other assays above

C[C@@H](NCCCc1cccc(C(F)(F)F)c1)c1cccc2ccccc12
inactive: [2] | [3] | [15] | [5] | [8] | [9] | [10] | [11]

CO[C@@H]1[C@@H](OC(N)=O)[C@@H](O)[C@H](Oc2ccc3c(O)c(NC(=O)c4ccc(O)c(CC=C(C)C)c4)c(=O)oc3c2C)OC1(C)C
not listed: [15]
inactive: all other assays above

COc1ccc2cc3[n+](cc2c1OC)CCc1cc2c(cc1-3)OCO2
inactive: [2] | [5] | [7]
active: [1] 6.68 µM and 18.7 µM | [3] 2.11 µM and 2.35 µM | [14] 8.41 µM and 18.7 µM | [8] 15 µM and 18.7 µM | [9] 10.6 µM and 16.6 µM | [10] 3.09 µM and 4.32 µM
